The nature of experiment [1]: MultiTox-Fluor Cytotoxicity Assay - LYMP1-002 - Live Cells (AID 955). The gist of the method:
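Human lymphoblastoid LYMP1-002 cells, 2500/well in complete medium, rested 5 hr at 37 C, then exposed to compounds for 16 hr at 37 C. Live-cell protease cleavage of GF-AFC read by fluorescence (Ex/Em 405/510) after 60 min at room temperature; AC50 from Hill fits.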

Experiment [2] in a line: MultiTox-Fluor Cytotoxicity Assay - LYMP1-002 - Dead Cells (AID 960). Also: nearly all actives have a fitted effect of over 60% in size. The gist of the method:
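Human lymphoblastoid cells (LYMP1-002), 2500/well in complete medium, were exposed to compounds for 16 hr at 37 C. Dead-cell protease activity was read as bis-AAF-R110 fluorescence (Ex/Em 485/520), normalized to DMSO and 15 uM tetraoctylammonium bromide; AC50 from Hill fits.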

The nature of experiment [3]: MultiTox-Fluor Cytotoxicity Assay - LYMP1-003 - Dead Cells (AID 961). Also: nearly all actives have a fitted effect of over 70% in size. The gist of the method: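 LYMP1-003 lymphoblastoid, 2500 cells/well, 5 hr settle then 16 hr cpd at 37 C; MultiTox-Fluor reagent 60 min RT; Ex/Em 485/520 dead-cell signal; norm. DMSO = 0%, 15 uM tetraoctylammonium bromide = 100%; Hill AC50.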
The nature of experiment [4]: Cell Viability - LYMP1-003 - Assay at 24 hr (AID 963). The gist of the method: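 Human lymphoblastoid LYMP1-003 cells (2500/well) were rested 5 hr at 37 C, then exposed to compounds in complete medium for 24 hr at 37 C. Cellular ATP was quantified by CellTiter-Glo luminescence, and AC50 values came from Hill fits of concentration-response data.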
A short description of experiment [5]: Cell Viability - LYMP1-003 - Assay at 40 hr (AID 964). Also: series mostly up to about 92 µM; nearly all actives have a fitted effect of over 60% in size. The gist of the method: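 Human lymphoblastoid LYMP1-003 cells, 2500/well in complete medium, rested 5 hr at 37 C, then exposed to compounds for 40 hr at 37 C. Viability read as intracellular ATP by CellTiter-Glo luminescence; AC50 from Hill fits of concentration-response data.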
A short description of experiment [6]: Cell Viability - LYMP2-003 (AID 965).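 Also: cells exposed to compounds for 24 h before reading; nearly all actives have a fitted effect of over 50% in size.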 Also: potency is read from the fitted curve at half-maximal effect. The gist of the method:
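Seed 2500 lymphoblastoid cells/well; incubate 5 hr, 37 C; add compounds; incubate 24 hr, 37 C; add CellTiter-Glo, 30 min RT; read luminescence. AC50 from Hill fit.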

The nature of experiment [7]: Cell Viability - LYMP2-004 (AID 966). Also: nearly all actives have a fitted effect of over 65% in size. The gist of the method:
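Human lymphoblastoid cells (2500/well) in complete medium were treated with compounds for 24 hr at 37 C, then intracellular ATP was measured by CellTiter-Glo luminescence. AC50 values came from Hill-equation fits of concentration-response data.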

The nature of experiment [8]: Cell Viability - LYMP2-005 (AID 967). Also: series mostly up to about 92 µM. The gist of the method: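 Acute cytotoxicity is scored as a concentration-dependent drop in intracellular ATP in human lymphoblastoid LYMP2-005 cells after 24 h compound treatment. ATP is quantified by luciferase luminescence, and AC50 is derived by Hill-equation modelling.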
The nature of experiment [9]: Cell Viability - LYMP2-009 (AID 968). Also: nearly all actives have a fitted effect of over 55% in size. Also: potency is read from the fitted curve at half-maximal effect.
The nature of experiment [10]: Cell Viability - LYMP2-013 (AID 970). Also: series mostly up to about 92 µM; nearly all actives have a fitted effect of over 55% in size. The gist of the method:
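Human lymphoblastoid cells, 2500/well, were preincubated 5 hr at 37 C, then treated with compounds for 24 hr at 37 C in complete medium. Intracellular ATP was read by CellTiter-Glo luminescence; AC50 from Hill-equation fits of concentration-response data.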

A short description of experiment [11]: Cell Viability - LYMP2-015 (AID 971). Also: nearly all actives have a fitted effect of over 55% in size. Also: potency is read from the fitted curve at half-maximal effect. The gist of the method: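 Human lymphoblastoid cells (2500/well) in complete medium were preincubated 5 hr at 37 C, then compound-treated 24 hr at 37 C. Intracellular ATP was read by CellTiter-Glo luminescence after 30 min at room temperature; AC50 came from Hill-equation concentration-response fits.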
The nature of experiment [12]: Cell Viability - LYMP2-017 (AID 972). Also: nearly all actives have a fitted effect of over 55% in size. Also: potency is read from the fitted curve at half-maximal effect. The gist of the method: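 Human lymphoblastoid cells (2500/well) were seeded in complete medium, held 5 hr at 37 C, then exposed to compounds for 24 hr at 37 C. Intracellular ATP was read by CellTiter-Glo luminescence after 30 min at room temperature, with AC50 values from Hill-equation fits.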
A short description of experiment [13]: Cell Viability - LYMP2-021 (AID 974). Also: potency is read from the fitted curve at half-maximal effect. The gist of the method: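 Human lymphoblastoid cells (2500/well) were preincubated 5 hr at 37 C, then exposed to compounds for 24 hr at 37 C in complete medium. Intracellular ATP was read by CellTiter-Glo luminescence; AC50 came from Hill-equation fits of concentration-response data.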
A short description of experiment [14]: Cell Viability - LYMP2-023 (AID 975). The gist of the method: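 Human lymphoblastoid cells (2500/well) were preincubated 5 hr at 37 C, then exposed to compounds for 24 hr at 37 C in complete medium. Cellular ATP was read by CellTiter-Glo luminescence, and AC50 came from Hill-equation fits.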
Experiment [15] in a line: Cell Viability - LYMP2-002 (AID 977).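 Also: series mostly up to about 92 µM; compound exposure lasted 24 h at 37 °C.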 The gist of the method: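 Human lymphoblastoid LYMP2-002 cells, 2500 per well, exposed to compounds for 24 h at 37 C in complete medium; viability read as intracellular ATP by CellTiter-Glo luminescence, AC50 from Hill fits.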
Experiment [16] in a line: Cell Viability - LYMP2-006 (AID 978). Also: series mostly up to about 92 µM; nearly all actives have a fitted effect of over 60% in size. The gist of the method:
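Cells are seeded at 2500 per well and rested 5 hr at 37 C. Compounds are added across a concentration series for 24 hr at 37 C, after which ATP is quantified by luciferase luminescence.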

Experiment [17] can be described thus: Cell Viability - LYMP2-007 (AID 979).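 Also: cells exposed to compound for 24 h before reading; nearly all actives have a fitted effect of over 60% in size.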 Also: potency is read from the fitted curve at half-maximal effect. The gist of the method: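 Human lymphoblastoid cells (2500/well) were plated in complete medium, incubated 5 hr at 37 C, then exposed to compounds for 24 hr at 37 C. Intracellular ATP was read by CellTiter-Glo luminescence after 30 min at room temperature; AC50 from Hill fits.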
A short description of experiment [18]: Cell Viability - LYMP2-019 (AID 973). Also: nearly all actives have a fitted effect of over 55% in size. Also: potency is read from the fitted curve at half-maximal effect. The gist of the method:
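Human lymphoblastoid cells were seeded at 2500 cells/well, preincubated 5 hr at 37 C, then exposed to compounds for 24 hr at 37 C in complete medium. Intracellular ATP was measured by CellTiter-Glo luminescence; AC50 from Hill fits.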

Experiment [19] in a line: Cell Viability - LYMP2-025 (AID 976). Also: series mostly up to about 92 µM. The gist of the method: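 Human lymphoblastoid LYMP2-025 cells (2500/well) were pre-incubated 5 hr at 37 C, then treated with compounds for 24 hr at 37 C in complete medium. Viability was read as intracellular ATP by CellTiter-Glo luminescence; AC50 from Hill fits.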

Results filed as inconclusive are left out. Calls of active or inactive are those of the source. Calls follow the shape of the dose curve; as a rule, active = well fitted curve in the direction sought with a large enough effect; inconclusive = small, poorly fitted or top-dose-only effect, or another doubt; inactive = no such curve, though single readings can be large; an effect the other way counts as inactive or inconclusive.

`CC(C)(C)CC(C)(C)c1ccc(OCCO)cc1`: the Potency entry in [1], in experiment [2], in [3], in [4], in [5] and in [6] was “inactive” each time. The Potency result in [7], in [8], in [9], in experiment [10], in experiment [11] and in experiment [12] was “inactive” each time. Moreover, the Potency entry in experiment [13], in experiment [14], in experiment [16] and in [17] was “inactive” each time. Further, the compound was called inactive in experiment [15].
Regarding `CC[C@H]1OC(=O)[C@H](C)[C@@H](O[C@H]2C[C@@](C)(OC)[C@@H](O)[C@H](C)O2)[C@H](C)[C@@H](O[C@@H]2O[C@H](C)C[C@H](N(C)C)[C@H]2O)[C@](C)(O)C[C@@H](C)CN(C)[C@H](C)[C@@H](O)[C@]1(C)O`, the Potency entry in experiment [1], in experiment [2], in experiment [3], in experiment [4], in experiment [5] and in experiment [6] was “inactive” in each case. For the same compound, the Potency entry in experiment [7], in experiment [8], in experiment [9], in experiment [10], in experiment [11] and in experiment [12] was “inactive” each time. Besides, the Potency result in experiment [18], in [13], in experiment [14], in [16] and in [17] was “inactive” each time. For the same compound, the result in experiment [19] and in [15] was inactive.
Regarding `CCOC(C)OCC`, the Potency result in experiment [1], in experiment [2], in experiment [3], in experiment [4], in [5] and in experiment [6] was “inactive” in each case. Moreover, the Potency result in [7], in experiment [8], in experiment [9], in [10], in experiment [11] and in [12] was “inactive” each time. Also, the Potency result in experiment [18], in experiment [13], in [14], in [16] and in [17] was “inactive” each time. For the same compound, the compound was classed as inactive in [19] and in [15].
Take `CC/C=C\C/C=C\C/C=C\CCCCCCCC(=O)O`: the Potency entry in experiment [1], in experiment [2], in experiment [3] and in experiment [4] was “inactive” each time. Also, the Potency is 39.8 µM (active) in experiment [6]; 50.1 µM (active) in experiment [9]; 50.1 µM (active) in experiment [11]; 50.1 µM (active) in [12]; 50.1 µM (active) in [18]; 50.1 µM (active) in experiment [13]. Moreover, the Potency in [17] was 39.8 µM (active). For the same compound, in [15], the compound was classed as inactive.
On to `CO`, for which the Potency result in experiment [1], in experiment [2], in experiment [3], in [4], in experiment [5] and in experiment [6] was “inactive” in each case. Further, the Potency entry in [7], in experiment [8], in experiment [9], in experiment [10], in [11] and in [12] was “inactive” throughout. The Potency entry in experiment [18], in [13], in experiment [14], in [16] and in [17] was “inactive” each time. Besides, the compound was called inactive in experiment [19] and in [15].

Values taken from PubChem BioAssay (NCATS).
